Most compounds without a hit are left out; they make up all but 3.9% or so of the library.
MITF TRPM1 HTS = activators of MITF-driven TRPM1 promoter reporter, primary screen, cell-based, SK-MEL-5, luciferase, single point; activation, % at 12.5 µM; AID 588334, 2011; 300,000 compounds, 0.75% hits; SK-MEL-5 TRPM1-promoter luciferase, 24 h; % of positive control, neutral wells = 0;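 active = mean activation of at least 80% with every replicate also reaching 80%; inconclusive = mean reaches 80% but some replicate falls short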;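 also: 0% = neutral control wells and 100% = parthenolide positive control wells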
Wnt act = Wnt/beta-catenin pathway activators, primary screen, cell-based, plate reader, single point | Wnt/beta-catenin reporter cell assay, activator | activation, % at 9.35 µM | 300,000 compounds, 1.2% hits | AID 743398, 2014; in the data active = activation above about 30%, passing the limit was not always enough; inconclusive = no clear call, values can overlap the other calls;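 also: 0% = neutral control wells and 100% = positive control wells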
HSF1 activator = HSF-1 activators, primary screen, NIH3T3-HGL cells, MG132 stress, luminescence, single point | NIH3T3-HGL HSF-1 luciferase reporter, 8 h; 100% = twice DMSO control signal | activation, % at 9 µM | 300,000 compounds, 1.7% hits;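 active = mean replicate activation of at least 50% with a set share of replicates each reaching 50%; inconclusive = only one of those two conditions met; inactive = mean below 50% and too few replicates reaching it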;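 also: 0% = median of the neutral control wells and 100% = twice that signal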
HSF1 inh = HSF1 inhibitors in luciferase reporter cells, primary screen, cell-based, NIH3T3, luminescence; NIH3T3-HGL HSE-luciferase, MG132-induced, luminescence 8 h; active compounds read low; 300,000 compounds, 0.77% hits; activity change, negative = inhibition, % at 7.5 µM (by protocol);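 active = more than half of replicate wells show activity change below -50%, luminescence cut by over half; inconclusive = some wells, but at most half, below -50%; inactive = no replicate well below -50%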;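 also: luciferase reports HSF-1 transcriptional activity via heat shock element; 0% = median of DMSO wells and -100% = zero luminescence signal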
esBAF inh = Bmi1 luciferase reporter increase in mESCs, primary screen, esBAF inhibitor project, mouse ES cells, Bmi1 luciferase knock-in, single point; 24 h; 100% = twice the neutral-well signal; reporter increase, % at 12.5 µM; 350,000 compounds, 2% hits; in the data active = activation above about 40%; inconclusive = no clear call, values can overlap the other calls;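 also: 0% = median of the plate's neutral control wells and 100% = double that signal; a rise in the Bmi1 reporter signal indicates esBAF inhibition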
Active calls of the source: *; ? = inconclusive; · = no result shown.

SMILES | MITF TRPM1 HTS | Wnt act | HSF1 activator | HSF1 inh | esBAF inh
CCn1c(C)nc2cc(C(=O)N/N=C(\C)c3ccccc3O)ccc21 | 90* | 6 | 15 | 14 | ·
O=C(NCCc1c[nH]c2ccccc12)C(=O)Nc1ccccc1 | 58 | 24 | 20 | 24 | 58*
O=C(NCc1ccccn1)c1ccc(Cl)cc1Cl | 35 | · | -3 | -8 | 52*
COc1ccc(S(=O)(=O)Nc2ccc3c(c2)C(=O)N([C@H](C)CO)C[C@H](C)[C@H](CN(C)C(=O)NC(C)C)OCCCC[C@H](C)O3)cc1 | · | · | · | · | 2
CC(C)NC(=O)NCC[C@H]1CC[C@H](NC(=O)CCN2CCCCC2)[C@H](CO)O1 | · | · | · | · | -5
O=C(NCC[C@@H]1CC[C@H](NC(=O)c2cccnc2)[C@@H](CO)O1)Nc1ccc(C(F)(F)F)cc1 | · | · | · | · | -1
C[C@@H]1CN([C@H](C)CO)C(=O)c2cc(NC(=O)Nc3ccc(C(F)(F)F)cc3)ccc2O[C@@H](C)CCCCO[C@@H]1CN(C)C(=O)C1CCCCC1 | · | · | · | · | -3
Cc1cc(Cl)c2oc(C(=O)N3CCN(C(=O)c4ccco4)CC3)c(C)c2c1 | 58 | 16 | 18 | 12 | 52*
O=C(C[C@@H]1CC[C@H]2[C@@H](COC[C@@H](O)CN2S(=O)(=O)c2ccc(F)cc2)O1)NCC1CCCCC1 | · | · | · | · | -4
Cc1ccc(N(C(=O)c2csnn2)C(C(=O)NC2CCCC2)c2ccncc2)c(C)c1 (stereo unspecified) | · | 2 | 61* | 43 | -2
O=C(OCc1ccccn1)c1ccc(COc2ccc3ccccc3c2)o1 | 49 | -2 | 33 | 20 | 53*
COc1cccc(S(=O)(=O)N[C@H]2CC[C@@H](CC(=O)NCc3ccccc3)O[C@H]2CO)c1 | · | · | · | · | -3
O=C(O)c1cccc(S(=O)(=O)N2CCC(n3nnc4cc(C(F)(F)F)ccc43)CC2)c1 | -10 | -1 | 79* | 39 | -3
c1ccc(CSc2nnc(-c3cccs3)o2)cc1 | 134* | · | 11 | 15 | 47*
CN(C)c1ccc(C#Cc2ccc3cc(CCO)oc(=O)c3c2)cc1 | 128* | · | · | · | 32
Cc1ccc(C(=O)CC(=O)c2ccccc2)cc1 | · | 18 | 16 | 9 | ?
O=C(Nc1ccc(NC(=S)NC(=O)c2cccs2)cc1)c1ccccc1 | 9 | · | 1 | 2 | ·
C[C@@H]1CN([C@H](C)CO)S(=O)(=O)c2ccc(C#C[C@@H](C)O)cc2O[C@@H]1CN(C)C(=O)c1ccccc1 | · | · | · | · | 2
O=C(CC1CCCCC1)NCc1ccccc1Cl | 41 | 8 | 34 | 25 | 53*
Cc1cccc(-c2cc3nc4c(c(N5CCC6(CC5)OCCO6)n3n2)CCCC4)c1 | 91* | 9 | · | · | 78*
CNC(=O)C1(C)Cc2c(-c3ccc(NC(C)=O)cc3)ccnc2O1 (stereo unspecified) | · | 0 | · | · | -3
Cc1ccc2nc3sc(C(=O)NCc4ccco4)c(N)c3cc2c1 | 57 | · | 85* | 52 | 9
O=C(C[C@@H]1C[C@H]2c3cc(NC(=O)C4CCOCC4)ccc3O[C@H]2[C@@H](CO)O1)NC1CCCCC1 | · | · | · | · | 4
O=[N+]([O-])c1ccc2nc(C(O)C(O)c3nc4ccc([N+](=O)[O-])cc4[nH]3)[nH]c2c1 (stereo unspecified) | -7 | 2 | 12 | 3 | 14
O=C(O)C1C(c2ccccc2)C(C(=O)Oc2ccccc2)C1c1ccccc1 (stereo unspecified) | 1 | · | -5 | -2 | -2
SMILES | MITF TRPM1 HTS | Wnt act | HSF1 activator | HSF1 inh | esBAF inh
Cc1ccc(/C=N/NC(=O)c2ccco2)s1 | 44 | 45* | 26 | 5 | 13
CN(C)CCN1C(=O)C(=O)/C(=C(/O)c2ccc3c(c2)OCCO3)C1c1ccccn1 (stereo unspecified) | 0 | 37* | -7 | -6 | 9
CC(C)N(C(=O)COC(=O)c1ccccc1C(=O)c1ccc(Cl)c([N+](=O)[O-])c1)C(C)C | -44 | -1 | 91* | 74 | ·
COC(=O)Cn1c2ccc(F)cc2c2nc(C)sc21 | -2 | -2 | 16 | 2 | 5
CCc1cc(SC#N)cc(C)c1N | -14 | -18 | -8 | -13 | ·
CO[C@H]1CN(C)C(=O)c2ccc(NC(=O)c3ccccc3)cc2OC[C@@H](C)N(C(=O)CN(C)C)C[C@H]1C | · | · | · | · | -2
C=CCn1c(-c2cccc3ccccc23)n[nH]c1=S | 3 | -6 | -79 | -73* | 21
COc1ccc(NC(=S)Nc2ccc3snnc3c2)cc1 | 51 | 4 | 9 | -3 | 30
CC(C)(O)C#Cc1ccc(C(=O)Nc2ccc3c(c2)OCO3)s1 | 47 | 31* | 60* | 41 | 63*
O=C(Nc1ccccc1F)N[C@@H]1CC[C@H](CCNS(=O)(=O)c2ccc(Cl)cc2)O[C@H]1CO | · | · | · | · | 4
CS(=O)(=O)N1N=C(c2cccs2)CC1c1ccccc1 (stereo unspecified) | -4 | 5 | -3 | 3 | 3
CC1CCN(C(=O)COC(=O)c2cc3ccccc3oc2=O)CC1 | -3 | -3 | · | · | 4
COc1ccc(/C=N/Nc2ccccn2)cc1O | 85* | 48* | 6 | 5 | 14
CCC(=O)N1[C@@H](CO)[C@@H]2c3ccccc3N(C(=O)c3cccc(OC)c3)C[C@@H]21 | · | · | · | · | 4
Cc1ccc(OCCCC(=O)N(C)CC(=O)Nc2c(C)cccc2C)cc1 | · | -1 | · | · | 0
Oc1ccc(NCc2ccccc2OCc2ccccc2)cc1 | -7 | 39* | 18 | 16 | ·
CC(C)OC(=O)c1ccc2nc3ccccc3nc2c1 | 6 | 43* | 42 | 18 | -4
CCc1nnc(NC(=O)Nc2ccccc2OC)s1 | 135* | -5 | 12 | 10 | ?
COc1ccc(S(=O)(=O)Nc2ccc3c(c2)C(=O)N([C@H](C)CO)C[C@H](C)[C@H](CN(C)Cc2ccc4c(c2)OCO4)OCCCC[C@@H](C)O3)cc1 | · | · | · | · | -2
O=C(N/N=C/c1ccc2c(c1)OCO2)c1cccnc1 | 22 | 6 | 15 | 7 | 15
COc1cc(/C=C/C(=O)OC2CC3CCC2(C)C3(C)C)ccc1O (stereo unspecified) | 10 | -1 | 12 | 6 | 47*
C=CCOc1ccccc1CN(C(=O)CCl)c1ccc2c(c1)OCO2 | -48 | 5 | -93 | -93* | -6
COc1cccc(NC(=O)C(OC(=O)/C=C/c2ccc3c(c2)OCO3)c2ccccc2)c1 (stereo unspecified) | · | · | 54* | 17 | 10
O=C(COC(=O)c1c(F)cccc1Cl)NC1CCCCC1 | 85* | 16 | · | · | ·
Cc1ccc(S(=O)(=O)c2c(N)n(-c3ccccc3)c3nc4ccccc4nc23)cc1 | -5 | -11 | 66* | 20 | ·
NNc1nc(-c2ccccc2)c2cc(Br)ccc2n1 | -2 | 0 | -10 | 0 | -3
